Laboratory results published in PubChem BioAssay AID686978 (National Center for Advancing Translational Sciences (NCATS), 2013).
Hit rate of the full screen: of about 420,000 compounds, about 64,000 (15%) were called active. Inconclusive results (about 27%) are left out. The call rests on the fitted dose curve; in most records, active means well fitted inhibition curve with a large enough effect; inconclusive means small, poorly fitted or top-dose-only effect; inactive means flat fitted curve, though single readings scatter. These entries were drawn from the full list. A call without a number means that no potency is given here.

test: qHTS for Inhibitors of human tyrosyl-DNA phosphodiesterase 1 (TDP1): qHTS in cells in absence of CPT; details: DT40 Tdp1-/- hTDP1 cells, no CPT, ATP luminescence, 48 h; activity change, negative = growth inhibition: at 46.2 µM (top of the series); further: nearly all actives have a fitted effect of over 55% in size
Method in brief: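 Stably hTDP1-transfected Tdp1-null chicken DT40 cells were treated with library compounds minus camptothecin and grown for at least 48 hr at 37 °C, after which cellular ATP was quantified by luminescence.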
Potency means the concentration at half of the fitted maximal effect.

SMILES | Potency
Cc1cccc(C)c1NC(=O)CSc1nc2c([nH]1)c(=O)n(C)c(=O)n2C | inactive
CCC(C)(C(=O)NC1CCCCC1)N(C)C(=O)c1ccc2c(c1)OCO2 (centres undefined) | inactive
CN1CCN(c2ccc(NC(=O)c3ccc4c(c3)OCCO4)cc2Cl)CC1 | inactive
CCCC1NC(=O)NC(C)=C1C(=O)OCC (centres undefined) | inactive
CC(C)c1ccc(NS(=O)(=O)c2cn(C)c(=O)n(C)c2=O)cc1 | inactive
CC1CCN(C2=NC(=O)/C(=C/c3cn[nH]c3-c3ccccc3)S2)CC1 | 14.6 µM (active)
Cc1sc2ncn(CC(=O)NCCCC(=O)NCc3ccc(F)cc3)c(=O)c2c1C | inactive
CCOC(=O)c1cccc(NC(=O)CCc2nnc3ccc(N4CCOCC4)nn23)c1 | inactive
C[C@H]1CN([C@@H](C)CO)C(=O)CCCn2cc(nn2)CO[C@@H]1CN(C)S(=O)(=O)c1cccc(C#N)c1 | inactive
CCN1CCN(CC(=O)Nc2sc3c(c2C#N)CCC3)CC1 | inactive
Cc1cc(C)n2nc(C(=O)OC(C)C(=O)c3cc(C)c(C)cc3C)nc2n1 (centres undefined) | inactive
Cn1c(S(=O)(=O)O)nc2ccccc21 | inactive
CC(Oc1ccccc1)C(=O)N[C@@H]1C(=O)N2[C@@H]1SC(C)(C)[C@@H]2C(=O)O (some centres undefined) | inactive
Cn1c(=O)[nH]c(=O)c2c1nc(NCCCn1ccnc1)n2Cc1cccc(Br)c1 | inactive
CC(C)(C)NC(=O)C(c1ccncc1)N(C(=O)CNC(=O)c1ccco1)c1ccc2c(c1)OCO2 (centres undefined) | inactive
O=C(Nc1c(Br)cc2c(c1Br)Cc1ccccc1-2)C(F)(F)F | inactive
CC(=O)NC(=S)Nc1ccc(NC(=S)NC(=O)c2ccc([N+](=O)[O-])cc2)cc1 | inactive
Cc1cc(C(=O)N/N=C/c2ccc(O)c([N+](=O)[O-])c2)c(C)n1-c1ccc(F)cc1 | inactive
O=C(CSc1nnc(-c2cccnc2)n1Cc1ccco1)c1ccc(Cl)cc1 | 25.9 µM (active)
C/C(=N\N)c1c(-c2ccccc2)c2cc(Br)ccc2[nH]c1=O | inactive
CC(=O)c1sc(NC(=O)CCN2C(=O)C3CC=CCC3C2=O)nc1-c1ccccc1 (centres undefined) | inactive
O=S(=O)(NCC1CC1)c1ccc(F)c(Cl)c1 | inactive
O=C(O)c1ccc(/C=N/Nc2nc(N3CCCCC3)nc(N3CCCCC3)n2)cc1 | inactive
Cc1ccc(Cn2c(C)nc3c(c2=O)c2nc4ccccc4nc2n3Cc2ccco2)cc1 | 23.1 µM (active)
O=C(Cc1cccs1)NCc1cccc(C(F)(F)F)c1 | inactive
O=C(c1ncn2c1c(=O)[nH]c1ccccc12)N1CCc2ccccc2C1 | inactive

SMILES | Potency
CCNC(=O)C1(C)CCN(C(=O)c2ccccc2)C1 (centres undefined) | inactive
CC1CCc2c(nc3ncnn3c2Nc2ccc(OC(F)(F)F)cc2)C1 (centres undefined) | 20.6 µM (active)
Cc1nc(SCC(=O)N2CCc3ccccc3C2)c2c(C)c(C)sc2n1 | 16.4 µM (active)
CCc1nc2onc(C)c2c(=O)n1CC(=O)O | inactive
Cc1cc(Cl)nc(NC(=O)Nc2cccc(Cl)c2)n1 | inactive
COc1ccc(C(=O)NCc2ccc(Cl)cc2)cc1S(=O)(=O)N1CCCC1 | inactive
COc1ccc(C(=O)NC2CCN(C(=S)Nc3ccccc3)CC2)cc1 | inactive
CCc1ccnc(NS(=O)(=O)c2ccc3c(c2)OCCO3)c1 | inactive
O=C(COc1ccccc1Cl)Nn1cnnc1 | inactive
COc1ccc(CCNC(=O)C2CCCN2C(=O)Nc2ccccc2)cc1OC (centres undefined) | inactive
Cc1oc2cc3oc(=O)ccc3cc2c1C | inactive
COc1cc(F)c(C2=CC(=O)CC(C)(C)C2)cc1F | inactive
CCn1c(C)nc2cc(C(=O)NNS(=O)(=O)c3ccc(C)cc3C)ccc21 | inactive
CCn1ccnc1CN(C)C(=O)c1ccc2nc(Cc3ccc(OC)cc3)oc2c1 | inactive
Cc1ccc(CCCOC(=O)C[N+]2(C)CCCCC2)cc1 | inactive
O=C(COC(=O)CCc1nc2ccccc2c(=O)[nH]1)Nc1ccc(N2CCOCC2)cc1 | inactive
O=C(O)C1CCN(c2ncnc3ccc(-c4ccccc4C(F)(F)F)cc23)CC1 | inactive
CCOC(=O)C1=C(C)NC(C)=C(C(=O)OCC)C1C1=COCCO1 | inactive
CCS(=O)(=O)c1ccc(O)c(NC(=O)COc2ccc(Cl)cc2)c1 | inactive
COCCNC(=O)c1snc2ccc(Cl)cc12 | inactive
Cc1sc2nc(CC(N)=O)[nH]c(=O)c2c1-c1ccccc1 | inactive
N#CNC1=NCN(CCc2ccccc2)CN1 | inactive
COc1ccc(Cc2nc3ccc(C(=O)NCc4ccccc4C)cc3o2)cc1 | 8.2 µM (active)
O=C(NCc1ccco1)c1nn2cccnc2c1Cl | inactive
O=C(NCc1ccccc1)C(c1cccnc1)N(C(=O)c1csnn1)c1ccc(F)cc1 (centres undefined) | inactive
CC1=C(C(=O)N2CCOCC2)CC(CC(=O)NCCCN(C)C)C(=O)N1Cc1ccc(C(C)(C)C)cc1 (centres undefined) | inactive

SMILES | Potency
CC1=C2C(=O)OC(c3ccoc3)C2(C)CCC1 (centres undefined) | inactive
O=c1ccc2cc(S(=O)(=O)Nc3ccccc3F)ccc2o1 | inactive
CCOc1ccc(NC(=O)N2CCN(CC)CC2)cc1 | inactive
O=C(NC1CCN(Cc2ccccc2)CC1)c1cc(Br)c(Br)[nH]1 | 16.4 µM (active)
CC1CCCCC1NC(=O)c1cn(C)c2ccc(S(=O)(=O)N3CCOCC3)cc2c1=O (centres undefined) | inactive
O=C(NN=CC=Cc1ccccc1)C(O)C(O)C(=O)NN=CC=Cc1ccccc1 (centres undefined) | inactive
CCOCCCN(C)C1CCN(C(=O)c2oc3ccccc3c2NC(=O)COc2cccc(C)c2)CC1 | inactive
CCNC(=O)CSc1nc(-c2ccccc2)cs1 | inactive
COc1ccc(/C=C/C(=O)OCC(=O)NCc2cccs2)cc1OC | inactive
COc1ccccc1/C=C/c1nc(C#N)c(NC(C)c2ccccc2)o1 (centres undefined) | 16.4 µM (active)
O=C(NC1CCCCC1)c1ccc(CNc2c(N3CCOCC3)c(=O)c2=O)cc1 | inactive
Cn1c(CCc2ccccc2)nnc1SCC(N)=O | inactive
COC(=O)c1ccc(C2CC(=O)Nc3cc(OC)c(OC)cc32)cc1 (centres undefined) | inactive
COc1ccc(CN2C[C@H]3CON(C)[C@H]3C[C@H]2c2ccc(-c3cccc(F)c3)cc2)cc1 | 16.4 µM (active)
Cc1ccc2nc3c(cc(C(=O)NCCc4ccccc4)c(=N)n3CC3CCCO3)c(=O)n2c1 (centres undefined) | 20.6 µM (active)
COc1ccc(Cn2ccnc2SCC(=O)NCc2ccco2)cc1 | inactive
O=C(NCCC1CCCCN1S(=O)(=O)c1cccs1)C(=O)Nc1ccc(F)cc1F (centres undefined) | 2.59 µM (active)
O=C(Nc1ccc(S(=O)(=O)N2CCOCC2)cc1)C1CCN(S(=O)(=O)c2ccc(Cl)cc2)CC1 | 10.3 µM (active)
O=C(c1ccc(NS(=O)(=O)c2ccc3[nH]c(=O)[nH]c3c2)cc1)N1CCCCC1 | inactive
CCN1CCN(C2CCCCC2NS(=O)(=O)c2ccc(Cl)cc2)CC1 (centres undefined) | inactive
CC(CC(=O)N1CCN(c2ccccc2)CC1)S(=O)(=O)c1ccc2c(c1)NC(=O)CS2 (centres undefined) | 20.6 µM (active)
O=C(CN1CCOc2ccccc21)N1CCC(Cc2ccccc2)CC1 | 11.6 µM (active)
COc1ccc(-c2nn3c(=O)cc(CN4CCN(C(=O)c5ccc(OC)c(OC)c5)CC4)nc3s2)cc1 | inactive
CCCS(=O)(=O)NC(=O)C1(C)CCCN(C(=O)c2cc(C)on2)C1 (centres undefined) | inactive
O=C(CSc1nnc(-c2ccncc2)n1-c1ccccc1)Nc1ccc(Cl)c(Cl)c1 | inactive
Cc1ccc(CN(C(=O)COc2ccc(Cl)cc2C)C2CCS(=O)(=O)C2)o1 (centres undefined) | 23.1 µM (active)

SMILES | Potency
O=C(CN1C(=O)NC2(CCCCCC2)C1=O)Nc1ccc([N+](=O)[O-])cc1 | 18.4 µM (active)
O=C(Nc1ccc(C2CC2(Cl)Cl)cc1)c1cccc([N+](=O)[O-])c1 (centres undefined) | 18.4 µM (active)
COc1ccc(NC(=O)CN(C)C(=O)CC2CCCCC2)cc1 | inactive
CN(C)c1ccc(C(CC(=O)O)C(=O)O)cc1 (centres undefined) | inactive
CCN1CCN(C(=O)N[C@@H](C(=O)N[C@@H]2C(=O)N3C(C(=O)O)=C(CSc4nnnn4C)CS[C@H]23)c2ccc(O)cc2)C(=O)C1=O | inactive
Cc1cnc(-n2ncc(C(=O)N3CCN(C(C)C)CC3)c2-c2ccco2)nc1-c1ccc(F)cc1 | inactive
Cc1ccc(C)c(N2CCN(CCCNC(=O)Nc3ccc(Cl)cc3)CC2)c1 | 6.51 µM (active)
COc1ccc2[nH]c(=O)c(CNc3ccc(C)c(C)c3)cc2c1 | 8.2 µM (active)
c1nc(COc2nsnc2N2CCOCC2)cs1 | inactive
CN(CCO)c1ccc(/C=N/Nc2nncc3ccccc23)cc1 | 14.6 µM (active)
C#CCOCCOCCOCCNc1nc(N2CCN(C(=O)Cn3cc(CCO)nn3)CC2)nc(N2CCN(C(=O)Cn3cc(CCCN=C(N)N)nn3)CC2)n1 | inactive
Cc1ccc2[nH]c(=O)c(CC=C(Cl)Cl)c(C)c2c1 | inactive
Fc1cccc(/C=N\N=C/c2cccc(F)c2)c1 | inactive
CCOC(=O)c1c(C)[nH]c(CCC(=O)NCCCN2CCN(c3cc(C)ccc3C)CC2)c1C | 4.61 µM (active)
O=C(COc1ccc(/C=N/NC(=O)c2ccc(O)cc2)cc1)Nc1ccc([N+](=O)[O-])cc1 | inactive
O=C(COc1ccc(S(=O)(=O)N2CCCCC2)cc1)NCc1ccccn1 | inactive
Cc1ccc(-n2c(SCC(=O)NCc3ccc4c(c3)OCO4)nnc2-c2cccnc2)c(C)c1 | inactive
CCOC(=O)c1sc(NC(=O)/C=C/c2ccc(C(C)C)cc2)c(C(=O)OCC)c1C | inactive
CCOc1ccccc1NC(=O)NC1CCCCCCC1 | inactive
Fc1ccccc1CCNc1nnnn1-c1ccccc1 | inactive
COC(=O)c1ccc2nc(-c3ccc(OC)c(OC)c3)c(Cc3ccccc3)n2c1 | 20.6 µM (active)
COc1ccc(C(O)(C2CCCCC2)C(CN2CCCC2)c2ccccc2)cc1 (centres undefined) | 18.4 µM (active)
O=C(O)C(c1ccccc1)N1C(=O)/C(=C\c2ccc(-c3cccc(Cl)c3)o2)SC1=S (centres undefined) | inactive
CCOc1cc(C)c(Cl)cc1S(=O)(=O)n1nnc2ccccc21 | inactive
CC(=O)Nc1ccc(C(=O)NNC(=O)CCCCC(=O)NNC(=O)c2ccc(NC(C)=O)cc2)cc1 | inactive
C[C@@H]1O[C@@H](OC[C@H]2O[C@@H](Oc3c(-c4cccc(O)c4O)oc4cc(O)cc(O)c4c3=O)[C@H](O)[C@@H](O)[C@@H]2O)[C@H](O)[C@H](O)[C@H]1O | inactive
